According to the supplement of paper PMC11219838:
Values without a mark were called inactive.

Experiments:
Conditions in all cases: 60 µM; 5 days; temperature: 20 °C
Meloidogyne hapla J2 = experiment: proportion of mobile M. hapla J2 relative to DMSO control (fraction of DMSO control); higher = more viable, less nematicidal, active = 0.7 or less
In short: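 Sealed 96-well plates, each well holding around 25 M. hapla J2 in distilled water with compound pinned to 60 µM final (0.6% v/v DMSO), were shaken at 200 rpm for 5 days at 20 °C. Then 2 µL of 1 M NaOH was added to each well. Microscope-scored mobility was normalised to the mean of DMSO-only wells from the same plate. Eight such wells were on each plate, and the two biological replicates were averaged.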

[1] = system: Caenorhabditis elegans dauer (daf-2(e1370)); experiment: proportion of mobile C. elegans dauer larvae relative to DMSO control (fraction of DMSO control); higher = more viable, less nematicidal, active = 0.63 or less; extreme values may be limits of the assay
In short: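 Synchronized C. elegans larvae were kept for 48 h at 25 °C on MYOB plates seeded with E. coli OP50 to induce dauer formation, and roughly 20 dauers were transferred into each well of a 96-well plate containing liquid NGM. Compound was pinned in to a final concentration of 60 µM with 0.6% v/v DMSO, and the sealed plates were shaken at 200 rpm for 5 days at 20 °C. The fraction of mobile worms was scored under a dissection microscope against DMSO-only wells and averaged across two biological replicates.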

Ditylenchus dipsaci = experiment: proportion of mobile D. dipsaci (mixed stage) relative to DMSO control (fraction of DMSO control); higher = more viable, less nematicidal, active = 0.86 or less; extreme values may be limits of the assay
In short: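 Mobility, expressed relative to DMSO controls, is the mean of two biological replicates. The test organisms were D. dipsaci grown on pea plants in Gamborg B-5 agar and extracted into water by filter funnel, with about 20 added per well of a 96-well plate in distilled water. Compound was pinned to 60 µM final (0.6% v/v DMSO), plates were sealed and shaken at 200 rpm for 5 days at 20 °C, and mobile worms were scored under a microscope once 2 µL 1 M NaOH had been added.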

SMILES | proportion of mobile M. hapla J2 (Meloidogyne hapla J2) | proportion of mobile C. elegans dauer larvae [1] | proportion of mobile D. dipsaci (Ditylenchus dipsaci)
COc1ccc(-c2noc(COc3ccccc3)n2)cc1 | 1.02 | 1 | 1
COc1ccc(-c2noc(COc3ccc(C4CCCCC4)cc3)n2)cc1 | 0.62 (active) | 1 | 1
Cc1cccc(-c2nnc(SCC(=O)Nc3ccc(Br)c(C)c3C)o2)c1 | 1 | 1 | 1
COc1ccc(-c2nnc(SCC(=O)Nc3ccc(Cl)cc3C)o2)cc1 | 0.709 | 1 | 1
Cc1cccc(OCc2nc(-c3ccc(-n4cccc4)cc3)no2)c1 | 1.01 | 1 | 1
N#Cc1ccc(CSc2nnc(-c3ccco3)o2)cc1 | 0.607 (active) | 1 | 1
Fc1cccc(-c2nc(-c3ccccc3)no2)c1 | 0.867 | 1 | 1
O=C(CSc1nnc(-c2ccc(Cl)cc2Cl)o1)c1ccc2c(c1)OCCO2 | 0.719 | 1 | 1
Cc1cc(OC(C)c2nc(-c3ccccn3)no2)ccc1Cl (stereo unspecified) | 1.03 | 1 | 1
CC(C)Oc1ccc(-c2nc(-c3ccncc3)no2)cc1 | 1 | 0 (active) | 0.941
Cc1cccc(OCc2nc(-c3ccncc3)no2)c1C | 0.937 | 1 | 1
Cc1ccc(OC(C)c2nc(-c3ccc4c(c3)OCO4)no2)cc1C (stereo unspecified) | 0.943 | 1 | 1
